This is one part of a sample in which hits are shown more often than they occur.
nsP2pro primary = Primary qHTS for inhibitors of NSP2Pro chikungunya virus (CHIKV) | FRET peptide cleavage, nsP2pro, fluorescence 1 h | Potency, µM (series often up to 24.9 µM), actives largely listed as inhibitors | 31,000 tested, 1.1% active | Polyprotein P1234 (Chikungunya virus (strain S27-African prototype)), Q8JUX6 | AID 1964107, 2024; also: nearly all actives have a fitted effect of over 60% in size
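Enzyme 150 nM, substrate 2.5 uM (both final); Tris-HCl 10 mM pH 8.0 + 0.01% Tween 20; cpd up to 25 uM, 7 pts; 15 min preinc., 1 h RT; fluorescence ex 525/em 598.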
nsP2 cell sec = Secondary cell base assay for inhibitors of NSP2Pro Chikungunya virus (CHIKV). shares compounds with nsP2pro primary. cell-based CHIKV nsP2 protease reporter assay. Potency, µM (highest dose often 51.1 µM), most hits filed as inhibitors. 450 tested, 10% active. AID 1964100, 2024; also: nearly all actives have a fitted effect of over 70% in size
NSP2 full ctr = Selectivity profile for inhibitors of NSP2Pro chikungunya virus (CHIKV): Full length NSP2 enzyme counterscreen (CHIKV-NSP2); Full-length CHIKV NSP2 protease enzymatic counterscreen; shares compounds with nsP2pro primary; 410 tested, 39% active; Potency, µM (series often up to 50.7 µM), usual class: inhibitors; also: nearly all actives have a fitted effect of over 65% in size
Furin counterscr = Selectivity profile for inhibitors of NSP2Pro chikungunya virus (CHIKV): Human furin counterscreen; Potency, µM (top dose mostly 50.6 µM), actives largely listed as inhibitors; Recombinant human furin enzymatic counterscreen, fluorogenic substrate; 410 tested, 6% active; shares compounds with nsP2pro primary
Target sequence (P09958 whole entry, looked up): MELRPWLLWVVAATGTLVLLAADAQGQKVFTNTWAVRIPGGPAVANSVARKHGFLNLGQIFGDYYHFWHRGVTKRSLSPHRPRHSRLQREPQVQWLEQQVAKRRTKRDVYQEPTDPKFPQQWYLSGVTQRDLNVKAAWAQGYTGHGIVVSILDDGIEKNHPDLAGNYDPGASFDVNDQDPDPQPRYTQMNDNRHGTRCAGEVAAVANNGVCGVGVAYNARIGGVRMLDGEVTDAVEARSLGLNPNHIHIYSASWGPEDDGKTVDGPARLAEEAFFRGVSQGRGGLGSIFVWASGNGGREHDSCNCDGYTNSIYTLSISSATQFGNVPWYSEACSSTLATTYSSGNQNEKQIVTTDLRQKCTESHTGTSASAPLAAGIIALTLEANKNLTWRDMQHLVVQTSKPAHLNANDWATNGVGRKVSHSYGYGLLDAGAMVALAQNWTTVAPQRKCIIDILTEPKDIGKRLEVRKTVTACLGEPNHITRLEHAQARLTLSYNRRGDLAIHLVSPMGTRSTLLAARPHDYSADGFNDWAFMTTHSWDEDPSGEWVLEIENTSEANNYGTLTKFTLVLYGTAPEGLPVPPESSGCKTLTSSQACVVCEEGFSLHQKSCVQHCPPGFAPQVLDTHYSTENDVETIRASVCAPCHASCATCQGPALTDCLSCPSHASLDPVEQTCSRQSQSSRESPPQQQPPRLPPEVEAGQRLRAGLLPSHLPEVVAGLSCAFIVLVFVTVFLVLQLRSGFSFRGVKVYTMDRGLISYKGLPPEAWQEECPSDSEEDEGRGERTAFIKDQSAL
nsP2 NS23 pep = Selectivity profile for inhibitors of NSP2Pro chikungunya virus (CHIKV): Endogenous NS2/3 peptide Counterscreen | shares compounds with nsP2pro primary | AID 1964103, 2024 | Purified CHIKV nsP2 protease, endogenous NS2/3 peptide cleavage | Potency, µM (doses to about 51 µM), most hits filed as inhibitors | 410 tested, 34% active; also: nearly all actives have a fitted effect of over 55% in size
Papain counter = Selectivity profile for inhibitors of NSP2Pro chikungunya virus (CHIKV): Papain Counterscreen; purified papain protease activity, enzymatic inhibition; shares compounds with nsP2pro primary; 410 tested, 5% active; Potency, µM (highest dose often 51 µM), most hits filed as inhibitors; AID 1964104, 2024
nsP2pro conf qHTS = Confirmatory qHTS for inhibitors of NSP2Pro chikungunya virus (CHIKV). CHIKV nsP2 protease enzymatic activity, qHTS. shares compounds with nsP2pro primary. AID 1964105, 2024. 410 tested, 43% active. Potency, µM (top dose mostly 25.5 µM), most hits filed as inhibitors; also: nearly all actives have a fitted effect of over 75% in size
HCV NS3 4A cs = Selectivity profile for inhibitors of NSP2Pro chikungunya virus (CHIKV): NS34A-HCV Counterscreen | Potency, µM (series often up to 50.9 µM), usual class: inhibitors | shares compounds with nsP2pro primary | HCV NS3/4A protease biochemical counterscreen | AID 1964106, 2024 | 410 tested, 20% active; also: nearly all actives have a fitted effect of over 55% in size
Each line names hits and unclear results; the compound was inactive in the other large screens (follow-up assays come after a bar, where shown); ! = a repeat was not active. Calls follow the shape of the full dose curve.

C[C@@H]1O[C@@H](O[C@H]2[C@H](O[C@H]3CC[C@@]4(C)C(CC[C@]5(C)C4CC=C4[C@@H]6CC(C)(C)CC[C@]6(C(=O)O[C@@H]6OC[C@H](O)[C@H](O)[C@H]6O[C@@H]6O[C@@H](C)[C@H](O[C@@H]7O[C@H](CO)[C@@H](O)[C@H](O)[C@H]7O)[C@H](O)[C@H]6O)[C@H](O)C[C@]45C)C3(C)C)O[C@H](CO)[C@@H](O[C@@H]3OC[C@@H](O)[C@H](O)[C@H]3O)[C@@H]2O)[C@H](O)[C@H](O)[C@H]1O (some centres undefined)	none
O=C(C1CCCCC1)N(CCN1CCN(c2ccccc2O)CC1)c1ccccn1	none
CC(O)c1ccc(-c2ccc3ncnc(N4CCOCC4)c3c2)o1 (centres undefined)	nsP2pro primary 10µM | nsP2 cell sec inconclusive | NSP2 full ctr 16.3µM | Furin counterscr inactive | nsP2 NS23 pep inconclusive | Papain counter inactive | nsP2pro conf qHTS inactive | HCV NS3 4A cs 20.6µM
CCCSS/C(CCO)=C(\C)N(C=O)Cc1cnc(C)nc1N	nsP2pro primary 8.8µM | nsP2 cell sec inactive | NSP2 full ctr 16µM | Furin counterscr inactive | nsP2 NS23 pep inconclusive | Papain counter inactive | nsP2pro conf qHTS 8µM | HCV NS3 4A cs inactive
Cc1ccc2nc3sc(C(=O)NC4CCC(O)CC4)cc3cc2c1 (centres undefined)	none
O=C(Cc1cccn1-c1ccc(F)cc1)N1CCCCC1	none
OC[C@@]1(O)CO[C@@H](OC[C@H]2O[C@@H](Oc3ccccc3)[C@H](O)[C@@H](O)[C@@H]2O)[C@@H]1O	none
CC(C)C[C@H](NC(=O)CNC(=O)c1cc(Cl)ccc1Cl)B1OC(=O)C(CC(=O)O)(CC(=O)O)O1	none
Clc1cccc(CSc2nc3ncc(Br)cc3[nH]2)c1	none
Cc1nnc(-c2ccccc2C(C)C)nc1NCc1ccc(-c2cccnc2)cc1	none
O=C(O)[C@H]1O[C@@H](Oc2cc3oc(-c4ccc(O)cc4)cc(=O)c3c(O)c2O)[C@H](O)[C@@H](O)[C@@H]1O	none
CC(C)c1cccc(C(C)C)c1NC(=O)Nc1ccc(Sc2ccc([N+](=O)[O-])cc2)cc1	none
CCn1c(CO)nnc1C1CC(NC(=O)c2nn(C)c(C)c2Cl)C1 (centres undefined)	none
CN1CCN(c2nc3c(c(=O)[nH]2)CCN(Cc2cccnc2)CC3)CC1	none
CC(C)(O)CNc1ncc(-c2ccnc(Nc3ccnc(Cl)c3)n2)c(CC2CC2)n1	none
CNC(=O)Oc1ccc2c(c1)[C@]1(C)CCN(C)[C@@H]1N2C	nsP2pro primary 4.42µM! | nsP2 cell sec inactive | NSP2 full ctr inactive | Furin counterscr inactive | nsP2 NS23 pep inactive | Papain counter inactive | nsP2pro conf qHTS inconclusive | HCV NS3 4A cs inactive
COc1cc(CN(CCN)C(=O)c2cccs2)ccc1OCc1ccccc1	none
CCCCC[C@H](O)/C=C/[C@@H]1[C@@H](C/C=C/CCCC(=O)O)[C@@H](O)C[C@H]1O	none
CC(=O)O[C@]1(C(C)=O)CC[C@H]2[C@@H]3CCC4=CC(=O)CCC4=C3[C@@H](c3ccc(N(C)C)cc3)C[C@@]21C	none
Cn1c(CN2CCCCC2)nc2cc(NC(=O)c3ccc(Cl)cc3)ccc21	none
Cc1cc(C)nc(NC(=S)N2CCN(c3ccc4occc4c3)CC2)c1	none
O=C(O)CCCCCCCCC(=O)O	none
CCCNC(=O)CN1CCN(c2ccc(NC(=O)c3ccc(OC)cc3)cc2C(=O)O)CC1	nsP2pro primary 4.47µM | nsP2 cell sec inconclusive | NSP2 full ctr 4.11µM | Furin counterscr inconclusive | nsP2 NS23 pep 13µM | Papain counter inactive | nsP2pro conf qHTS 7.11µM | HCV NS3 4A cs 2.91µM
COc1ccc(-c2oc3c(CC=C(C)C)c(OC4OC(CO)C(O)C(O)C4O)cc(O)c3c(=O)c2OC2OC(C)C(O)C(O)C2O)cc1 (centres undefined)	none
CCOc1ccc(NC(=O)NCCCN2CCN(c3ccc(OC)cc3)CC2)cc1	none
O=C(O[C@@H]1Cc2c(O)cc(O)cc2O[C@@H]1c1ccc(O)c(O)c1)c1cc(O)c(O)c(O)c1	nsP2pro primary inconclusive | nsP2 cell sec inactive | NSP2 full ctr 23µM | Furin counterscr inactive | nsP2 NS23 pep 15µM | Papain counter inactive | nsP2pro conf qHTS inconclusive | HCV NS3 4A cs inconclusive
Cc1ccc(CNS(=O)(=O)c2ccc3[nH]c4c(c3c2)CCCC4)cc1	none
O=C(O)c1ccc(-n2cccc2/C=C2\SC(=O)N(Cc3ccc(Cl)cc3)C2=O)cc1	none
Cc1nc(CCNc2ncnc3ccc(-c4ccc5c(c4)OCO5)cc23)cs1	none
C=CC(C)(C)c1[nH]c2ccccc2c1C1=C(O)C(=O)C(c2c[nH]c3c(CC=C(C)C)cccc23)=C(O)C1=O	nsP2pro primary inconclusive | nsP2 cell sec inactive | NSP2 full ctr inactive | Furin counterscr inactive | nsP2 NS23 pep inactive | Papain counter 2.6µM | nsP2pro conf qHTS inactive | HCV NS3 4A cs 4.1µM
COc1ccc(-c2ccc3ncc(Nc4ccncc4)n3n2)cn1	none
O=C1C(Cl)=C(N2CCOCC2)C(=O)N1c1ccc(Cl)c(Cl)c1	nsP2pro primary inconclusive | nsP2 cell sec inconclusive | NSP2 full ctr inconclusive | Furin counterscr inactive | nsP2 NS23 pep inconclusive | Papain counter inconclusive | nsP2pro conf qHTS 3.1µM | HCV NS3 4A cs inactive
O=C(NC1CCCN(C2CCCCCC2)C1)c1ccccc1C(F)(F)F (centres undefined)	none
CCNC(=O)N[C@@H]1C=C[C@@H](c2c(C)nn(-c3ccc(C(C)(C)C)cc3)c2C)C1	none
O=C1c2ccccc2-c2nc3nnnn3nc21 (tested in a mixture with another compound)	nsP2pro primary inconclusive | nsP2 cell sec inconclusive | NSP2 full ctr inconclusive | Furin counterscr inactive | nsP2 NS23 pep 0.92µM | Papain counter inactive | nsP2pro conf qHTS inconclusive | HCV NS3 4A cs inactive
O=C(O)c1cccc(-c2noc(-c3cccc(C(F)(F)F)c3)n2)c1	none
COc1cccc(C(=O)N2CCN(c3ccnc4ccnn34)CC2)c1	none
O=C(Nc1ccc(OC(F)(F)F)cc1)c1cc(-c2ccc(Cl)cc2)on1	none
COc1cc(O)c(C(CC(=O)N2CC(C)CC(C)C2)c2ccc(C)cc2)c(OC)c1 (centres undefined)	none
C/C=C(\C)C(=O)OC[C@H]1O[C@@H](O[C@H]2[C@@H](O[C@H]3O[C@H](CO)[C@@H](O)[C@H](O)[C@H]3O[C@@H]3O[C@H](CO)[C@@H](O)[C@H](O)[C@H]3O)O[C@H](COC(=O)/C(C)=C/C)[C@@H](O)[C@@H]2O)[C@H](O)[C@@H](O)[C@@H]1O	none
CN(CC1CCCO1)c1ncnc2ccc(-c3ccc4c(c3)OCO4)cc12 (centres undefined)	none
COC(=O)c1c(NC(=O)CCCOc2cccc(C)c2)sc2c1CCC2	none

Screening data as filed in PubChem BioAssay.
